Laboratory results reported in PubChem BioAssay (NCI).
Compounds without any hit were thinned out: in the full panel of roughly 83,000, 20% have a hit.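 How to read the values: 0–100, growth inhibition (40 = 60% inhibited); 0, no net growth; -100 to 0, cell death (-40 = 40% of starting cells died; -100 = all dead).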 Calls of active or inactive are those of the source. How the source made its calls: active means growth percent below 10; inactive means the rest.

Experiments:
Test in all cases: NCI-60 one-dose screen, 48 h (100 = growth as untreated, 0 = no growth, -100 = all killed)
Settings in all cases: 10 µM unless noted
NCI-H23 lung = test system: NCI-H23 lung
NCI-H226 lung = test system: NCI-H226 lung
NCI-H322M lung = test system: NCI-H322M lung
HOP-62 NSCLC = test system: HOP-62 NSCLC
NCI-H460 lung = test system: NCI-H460 lung
HOP-92 NSCLC = test system: HOP-92 NSCLC
NCI-H522 lung = test system: NCI-H522 lung
A549/ATCC NSCLC = test system: A549/ATCC NSCLC
786-0 renal = test system: 786-0 renal
COLO 205 colon = test system: COLO 205 colon

Measured: growth

CCCC(=O)CC(=O)c1ccccc1
inactive: NCI-H23 lung 96% | NCI-H226 lung 91.7% | NCI-H322M lung 95.1% | HOP-62 NSCLC 92.8% | NCI-H460 lung 106% | HOP-92 NSCLC 95.6% | NCI-H522 lung 78.1% | A549/ATCC NSCLC 97.9% | 786-0 renal 103% | COLO 205 colon 113%

CCNC(=O)Oc1ccc[nH]c1=O
inactive: NCI-H23 lung 105% | NCI-H226 lung 115% | NCI-H322M lung 102% | HOP-62 NSCLC 102% | NCI-H460 lung 102% | HOP-92 NSCLC 94% | NCI-H522 lung 88.4% | A549/ATCC NSCLC 91.8% | 786-0 renal 100% | COLO 205 colon 117%

Cc1cccc(-[n+]2noc(N)n2)c1
inactive: NCI-H23 lung 85.5% | NCI-H226 lung 80.8% | NCI-H322M lung 87.7% | HOP-62 NSCLC 87.3% | NCI-H460 lung 80.9% | HOP-92 NSCLC 65% | NCI-H522 lung 50.9% | A549/ATCC NSCLC 102% | 786-0 renal 93.8% | COLO 205 colon 95.7%

Oc1ccc2ccccc2c1CN1CCOCC1
inactive: NCI-H23 lung 104% | NCI-H226 lung 105% | NCI-H322M lung 112% | HOP-62 NSCLC 122% | NCI-H460 lung 115% | HOP-92 NSCLC 102% | NCI-H522 lung 110% | A549/ATCC NSCLC 99.7% | 786-0 renal 109% | COLO 205 colon 106%

Cc1ccc(O)c(N)c1
inactive: NCI-H23 lung 121% | NCI-H226 lung 97% | NCI-H322M lung 98.1% | HOP-62 NSCLC 132% | NCI-H460 lung 103% | HOP-92 NSCLC 126% | NCI-H522 lung 70.6% | A549/ATCC NSCLC 98.7% | 786-0 renal 115% | COLO 205 colon 117%

NC(=O)c1cc2c3ccccc3ccn2c1-c1ccccc1
active: NCI-H460 lung 0.187% | COLO 205 colon -13.2%
inactive: NCI-H23 lung 18.7% | NCI-H226 lung 23.3% | NCI-H322M lung 46.3% | HOP-62 NSCLC 24.3% | HOP-92 NSCLC 32.7% | NCI-H522 lung 53.1% | A549/ATCC NSCLC 22.8% | 786-0 renal 17.4%

CSc1nsc(N)n1
inactive: NCI-H23 lung 97.9% | NCI-H226 lung 103% | NCI-H322M lung 87.9% | HOP-62 NSCLC 90% | NCI-H460 lung 97.3% | HOP-92 NSCLC 95.6% | NCI-H522 lung 90.3% | A549/ATCC NSCLC 92% | 786-0 renal 106% | COLO 205 colon 99.4%

Cc1cc2c(C(C)C)c(O)c(O)c(C=Nc3ccccc3[N+](=O)[O-])c2c(O)c1-c1c(C)cc2c(C(C)C)c(O)c(O)c(C=Nc3ccccc3[N+](=O)[O-])c2c1O
inactive: NCI-H23 lung 71.4% | NCI-H226 lung 82.8% | NCI-H322M lung 89.2% | HOP-62 NSCLC 83.4% | NCI-H460 lung 87% | HOP-92 NSCLC 61% | NCI-H522 lung 64.4% | A549/ATCC NSCLC 52% | 786-0 renal 96.1% | COLO 205 colon 94.7%

CSc1cnc2ccccc2n1
inactive: NCI-H23 lung 103% | NCI-H226 lung 103% | NCI-H322M lung 94.4% | HOP-62 NSCLC 84.7% | NCI-H460 lung 102% | HOP-92 NSCLC 99.6% | NCI-H522 lung 80% | A549/ATCC NSCLC 82.8% | 786-0 renal 107% | COLO 205 colon 116%

CCC(C)c1c(N)n(S(=O)(=O)c2ccc(C)cc2)oc1=O (stereo not given)
inactive: NCI-H23 lung 108% | NCI-H226 lung 111% | NCI-H322M lung 123% | HOP-62 NSCLC 112% | NCI-H460 lung 105% | HOP-92 NSCLC 105% | NCI-H522 lung 90.1% | A549/ATCC NSCLC 108% | 786-0 renal 119% | COLO 205 colon 124%

Cc1onc(-c2c(F)cccc2Cl)c1-c1ncc(-c2ccc(Br)cc2)o1
active: NCI-H460 lung 4.75%
inactive: NCI-H23 lung 42.1% | NCI-H226 lung 73.1% | NCI-H322M lung 61.9% | HOP-62 NSCLC 59.3% | HOP-92 NSCLC 61.3% | NCI-H522 lung 41.9% | A549/ATCC NSCLC 41.7% | 786-0 renal 10.7% | COLO 205 colon 49.6%

COc1cccc2c1Cc1ccccc1-2
inactive: NCI-H23 lung 94.9% | NCI-H226 lung 94.4% | NCI-H322M lung 114% | HOP-62 NSCLC 113% | NCI-H460 lung 110% | HOP-92 NSCLC 106% | NCI-H522 lung 103% | A549/ATCC NSCLC 107% | 786-0 renal 110% | COLO 205 colon 109%

Cc1ccc(NCN2C(=O)c3ccccc3C2=O)c(C)n1
inactive: NCI-H23 lung 112% | NCI-H226 lung 103% | NCI-H322M lung 103% | HOP-62 NSCLC 110% | NCI-H460 lung 111% | HOP-92 NSCLC 102% | NCI-H522 lung 112% | A549/ATCC NSCLC 107% | 786-0 renal 95.8% | COLO 205 colon 112%

CC(C)N(C(=O)c1ccccc1)C(C)C
inactive: NCI-H23 lung 106% | NCI-H226 lung 93.6% | NCI-H322M lung 114% | HOP-62 NSCLC 109% | NCI-H460 lung 106% | HOP-92 NSCLC 97.8% | NCI-H522 lung 101% | A549/ATCC NSCLC 98.8% | 786-0 renal 106% | COLO 205 colon 114%

CCOc1ccc(C(=O)NCC(C)C)cc1
inactive: NCI-H23 lung 107% | NCI-H226 lung 104% | NCI-H322M lung 101% | HOP-62 NSCLC 95.8% | NCI-H460 lung 103% | HOP-92 NSCLC 103% | NCI-H522 lung 97.8% | A549/ATCC NSCLC 108% | 786-0 renal 97.6% | COLO 205 colon 101%
